Source: ChEMBL document CHEMBL3988442, “University of Dundee, Small-Polar-MMV Screening Library” (2021)
Screen size: about 48,000 compounds; about 13,000 (27%) showed an effect of 50% or more. The list shows a part of the results.

System: Wolbachia pipientis
Test: Anti-Wolbachia Cell-Based Screen
Type: functional
Parameters: scale not given: in the data most compounds retested in dose-response had high values
Settings: 5 µM

SMILES	Percent Effect [%]
Cc1ccc(S(=O)(=O)N2CCOc3ccccc32)cc1C(=O)O	-0.06219
CO[C@H]1CCN(S(=O)(=O)c2cn(C)cn2)[C@H]1Cc1cnn(C)c1.O=C(O)C(F)(F)F	-3.902
CCC(CC)NC(=O)Cn1cc(-c2ccccc2)cn1	106.4
COc1ccc(F)c(CN2CCCC(c3cc(O)nc(C)n3)C2)c1 (stereo unspecified)	108.4
COC(=O)N1CCCCC1C(=O)N1CCN(c2ncccc2C)CC1 (stereo unspecified)	-6.544
CCN1CCC(NC(=O)CN2CCc3c(ncn3C3CC3)C2)CC1	104
CSc1ccc(C(CNC(C)=O)N2CCc3sccc3C2)cc1 (stereo unspecified)	95.64
Cc1cc(C(=O)N2CCCC2)ccc1NCCO	-9.298
CC(C)N1CC[C@H](c2nc3ccc(C(F)(F)F)cc3[nH]2)C1	-4.029
COc1ccccc1OCC(=O)Nc1ncccc1Cl	-0.249
CO[C@@H]1CO[C@@]2(CCCN(Cc3nc(C)cs3)C2)C1.O=C(O)C(F)(F)F	128.3
O=C(NCC1CC1)C1CCC2(CCN(C(=O)c3cccs3)CC2)O1 (stereo unspecified)	94.19
CC(C)C(C)N(C(=O)Cn1nc2n(c1=O)CCCCC2)C1CC1 (stereo unspecified)	119.1
CCCc1cncnc1N1CCC(NCCc2nc(O)cc(O)n2)CC1	12.44
COc1ccc(OC)c(C(=O)N2C[C@H]3CC[C@@H]2CN(C)C3)c1	19.05
CC(=O)N1CC(=O)N(c2ccccc2)CC12CCN(CC1CC1)C2.O=C(O)C(F)(F)F (stereo unspecified)	-3.194
CNCC(=O)Nc1ccc(-c2cnc(NCCS(C)(=O)=O)nc2)cc1	99.21
CCCN1CCC(CC(=O)NCc2cc(O)ncn2)CC1	-6.133
C=C(C)CN(CC)C(=O)Nc1ccccc1CN(C)C(C)=O	4.408
Cc1nccn1C1CCCN(C(=O)c2cccc(S(C)(=O)=O)c2)C1 (stereo unspecified)	94.78
CC(NC(=O)CN(C)C(C)C)c1ccc(Oc2cccnc2)c(F)c1 (stereo unspecified)	102.4
CC(C)NC(=O)N1CC[C@H]2N(C)CC[C@@]2(C(=O)Nc2cccnc2)CC1	104
CN(Cc1ccc(OC(F)F)cc1)C(=O)CS(=O)(=O)c1ccc(Cl)cc1	-2.734
CN(CC1CCCCO1)c1nc(-c2cccnc2)nc2c1CCNC2 (stereo unspecified)	-24.82

SMILES	Percent Effect [%]
Cc1ccc(C(C(=O)O)N(C)CCN2CCOCC2)c(F)c1 (stereo unspecified)	-0.2175
Cn1cc(C(=O)N2CC[C@@]3(O)CCN(C4CCCCC4)C[C@H]3C2)cn1	-10.98
CC[C@H](C)Nc1nccc(-c2cnc3sccn3c2=O)n1	96.29
CC(C)NC(=O)N[C@H]1C[C@@H](c2nc(-c3ccncc3)no2)N(C)C1	-7.5
CCCN(Cc1cnn(C)c1)CC1CCCN(S(C)(=O)=O)C1 (stereo unspecified)	-6.058
Cc1nc(C)n(C2CCCN(C(=O)Cc3n[nH]c4ccccc34)C2)n1 (stereo unspecified)	-3.08
Cc1cc(C)nc(NCc2nnc3n2CCCCC3)n1	-1.015
CCN1CC2(CCN(C(=O)C3CSC(C)(C)C(=O)N3)CC2)CC1=O (stereo unspecified)	-12.94
O=C(NC1CCC1)C1CCC2(CN(C(=O)c3ccco3)C2)O1 (stereo unspecified)	-15.31
Brc1ccc(CNCc2nnc3n2CCC3)s1.Cl	7.308
COC(=O)c1ccc2ccn(CC3CCCCO3)c(=O)c2c1 (stereo unspecified)	-39.6
CCN(CC1CCCO1)S(=O)(=O)c1cc(NC(C)=O)ccc1C (stereo unspecified)	-4.974
CCSc1cncc(NCc2ccc(N3CCNC(=O)C3)cc2)n1	-9.871
Cn1cccc(NC(=O)NCCOCc2ccccc2)c1=O	-14.44
CCSC(C)c1nc(-c2ccc(C)nn2)no1 (stereo unspecified)	3.709
CCn1c(CN2CCCC2)nnc1C1CCN(Cc2ccncc2)CC1	-5.506
CC(C)C(=O)N1CCC(C)(c2cc(O)[nH]n2)CC1	136.2
CC(NC(=O)COc1ccccc1I)C1CC1 (stereo unspecified)	10.59
O=C(c1ccoc1)N1C[C@@H]2CN(c3ncccn3)C[C@@H]2C1	-12.12
CCS(=O)(=O)N1CC[C@H]2OCC[C@@]2(C(=O)NC)C1	-10.89
CCc1cnc(N2CC3(CCN(C(=O)c4ccoc4)C3)C2)nc1	-9.292
CN(C)C(=O)c1cc(-c2cnc(N)nc2)nc2cc(F)ccc12	2.349
CC1CCN(C(=O)[C@H]2C[C@@H]3CCN(CC4CCOCC4)C[C@H]3O2)CC1.O=C(O)C(F)(F)F	-1.273
CC(C)CCNC(=O)c1ccc(-c2ccco2)[nH]c1=O	11.73

SMILES	Percent Effect [%]
CC(C)NC(=O)[C@@H]1Cc2[nH]cnc2CN1CCCc1ccccc1	-2.135
COc1nn(C)cc1C(=O)NCC(=O)NCc1cccnc1	-2.836
O=C(NC1(C(=O)O)CCCCC1)C1Cc2ccccc2O1 (stereo unspecified)	26.74
Cc1ccc2c(c1)C1(CC2)CCN(CC(=O)O)CC1.O=C(O)C(F)(F)F	-2.152
CC1(C)OCC2(CO1)CN(C(=O)c1cccc3ccccc13)C2	-8.289
Cn1cccc1C(=O)N1CC[C@H]2[C@H]1CCN2CC1CC1.O=C(O)C(F)(F)F	2.648
O=C(CS(=O)(=O)c1ncccc1Cl)NC1CCCc2ccccc21 (stereo unspecified)	0.01745
O=C1NCCO[C@H]2CN(C(=O)CC3Cc4ccccc4C3)CC[C@@H]12	-17.08
CO[C@H]1CN(Cc2ccccc2F)C[C@@]12CCCO2	78.59
COc1ccc(-n2nc(C(C)C)nc2COC(C)C)cc1	-17.3
CS(=O)(=O)NC1CCN(C(=O)CCn2cccn2)CC1	-7.028
CN1CCN(C(=O)c2cc3c(s2)CCN3C(=O)C2CC2)CC1	-4.007
Cn1ccnc1CN(CCO)C(=O)c1cc2ccccc2o1	4.663
Cc1ccc2c(n1)N(CCN(C)C)CCN(C(=O)c1ccco1)C2	15.51
CN(Cc1ccncc1)C1CC2(CCN(c3ncc(F)cn3)CC2)C1.O=C(O)C(F)(F)F.O=C(O)C(F)(F)F	-2.894
O=C(NCC1(O)CCSC1)c1cccc(-n2cccn2)c1 (stereo unspecified)	105.6
Cn1cccc1C(=O)N1CCC2(CC1)c1nc[nH]c1CCN2S(C)(=O)=O	-21.07
Cc1ccc(N2CCCN(C(=O)C(C(C)C)n3cncn3)CC2)nn1 (stereo unspecified)	1.391
Cc1ccc([C@@H]2CN(C(=O)c3ccsc3)C[C@H]2NC(=O)C2CC2)cc1	-0.5207
O=C(O)C(F)(F)F.O=C(O)C(F)(F)F.O=C(O)C(F)(F)F.c1cncc(CN2CC[C@@H]3O[C@H](COCCN4CCCC4)CC[C@@H]32)c1	86.61
CC1CN(C(=O)Nc2cc(C(F)(F)F)c[nH]c2=O)CCO1 (stereo unspecified)	83.43
CC(C)C(=O)NCCNc1nccc(-c2cc(C(=O)O)ccn2)n1	-18.63
O=C(NCC1CCCCO1)c1ccc(-c2cccs2)[nH]c1=O (stereo unspecified)	23.71
